Among all 5,500 compounds or so, about 2,000 (36%) were called active. About 18% were inconclusive and are not listed. Rule as the data show it: active = normalized growth mostly below about 0.91 (no sharp cut-off); inconclusive = no clear call, values can overlap the other calls; inactive = mostly above about 0.92. Some of the results follow.
Assay: chemical genetic growth profiling, strain panel (AID 1159580);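 also: tested at 20 µM; growth read once vehicle control cultures reached saturation at 30 °C; 1 = growth at the plate median or of vehicle wells; lower values mean less growth of the strain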
Settings: S. cerevisiae deletion strains, growth OD

Measured: normalized growth

CCCC[C@@H](CC)COC(=O)c1ccccc1O
inactive: locus YHR030C, strain SLT2, active compounds read low 0.979 | locus YHR079C, strain IRE1, active compounds read low 0.99 | locus YJL095W, strain BCK1, active compounds read low 1.02 | locus YJR066W, strain TOR1, active compounds read low 0.938 | locus YLR113W, strain HOG1, active compounds read low 0.974 | locus YNL183C, strain NPR1, active compounds read low 0.958 | locus YOR231W, strain MKK1, active compounds read low 0.984 | locus YPL256C, strain CLN2, active compounds read low 0.994

— PubChem BioAssay AID1159580 (chemical genetic matrix, 2015)
